# Test results taken from PubChem BioAssay AID1076 (NMMLSC, 2008).
# Calls of active or inactive are those of the source.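 Rule for the calls: active = cell event count below 40, meaning activity score above 60 where score is 100 minus count; inactive = the rest.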
# Test: cytotoxicity in LNCaP prostate cells – cell-based, cell event count, single point, cytotoxicity control for prostate differentiation activator project, confirmation (AID 1076);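 note: counts scatter-gated live cells after medium removal discards detached dead cells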
# Details: LNCaP cell loss, flow cytometry event count, 4 d, stronger effect = lower value
Compound,cell event count (at 100 µM),"cell event count (event count, at 10 µM)"
Cn1c(C(=O)NCCCN2CCN(c3ccccc3F)CC2)cc2c(=O)[nH]c3ccccc3c21,3 (inactive),93
CCOC(=O)c1ccc(NC(=O)Nc2ccc3c4c(cccc24)C(=O)N3CC)cc1,70 (inactive),254
COc1ccc(C)cc1NC(=O)CCC(=O)Nc1ccc2nc(N3CCN(C)CC3)cc(C)c2c1,19 (inactive),369
COC(=O)c1[nH]c2c(c1C)C(=O)CCC2,387 (inactive),252
CCOC(=O)N1CCC(NC(=O)c2cc3c(-c4ccc(OC)c(OC)c4)nn(C)c3s2)CC1,151 (inactive),398
CN(C)c1ccc(-c2nn3c(-c4ccc(Cl)cc4Cl)nnc3s2)cc1,6 (active),65.5
CCC(C)NC(=O)c1cn(C)c(=O)c2cc(OC)c(OC)cc12 (stereo not given),386 (inactive),302
N=c1n(CCO)c2ccccc2n1CCOc1ccc(Cl)cc1Cl,18 (inactive),272
CCn1c(=N)n(CC(O)COc2cccc(C)c2)c2ccccc21 (stereo not given),2 (active),50.5
Cc1ccc2c(c1)-c1c(cnn1CC(=O)Nc1ccccc1N1CCN(C)CC1)CO2,73 (inactive),142
Nc1ccccc1NC(=O)c1ccccc1N,236 (inactive),313
CCc1nn(C(C)C(=O)N2CCc3ccccc3C2)c(=O)c2cc3occc3n12 (stereo not given),91 (inactive),123
Cc1ccc2c(c1)c1c(n2CC(O)Cn2c(C)nc3ccccc32)/C(=N\O)CCC1 (stereo not given),16 (inactive),454
Cc1ccc(Cn2c(C(=O)NCCCN3CCOCC3)cc3sccc32)cc1,279 (inactive),379
COc1ccc2c(c1)CCc1c(C(=O)Nc3cc(C)n(Cc4ccc(Cl)cc4)n3)noc1-2,43 (inactive),406
CCOC(=O)N1CCC(NC(=O)C2CCCN(Cc3nc(-c4cccc(Cl)c4)oc3C)C2)CC1 (stereo not given),33 (inactive),114
COc1ccc(-c2cc3c(=O)n(CC(=O)NC4CCN(Cc5ccccc5)CC4)ncn3n2)cc1,180 (inactive),257
CC(C)(C)C1CCc2onc(C(=O)Nc3cnn(Cc4ccc(F)cc4)c3)c2C1 (stereo not given),66 (inactive),242
Cc1noc(C)c1S(=O)(=O)N1CCC(C(=O)NCCN2CCC(C)CC2)CC1,300 (inactive),188
CCOC(=O)N1CCC(NC(=O)c2cc3c(-c4ccc(Cl)cc4)nn(C)c3s2)CC1,342 (inactive),118
c1ccc(CSc2nnc(-c3cccs3)n2Cc2ccco2)cc1,55 (inactive),122
Cc1ccccc1-c1nc(CN2CCC(C(=O)NCc3ccco3)CC2)c(C)o1,158 (inactive),296
Cc1ccc(Nc2cc(=O)n(C3CCCCC3)c(=O)[nH]2)cc1C,3 (active),62.5
CCOc1ccc(NC(=O)COc2nsnc2N2CCCCC2)cc1,23 (active),63.5
COc1ccc(-n2cc(-c3ccccc3)c3c(N4CCN(CCO)CC4)ncnc32)cc1,12 (inactive),174
CCN(CC)CCCNc1oc(-c2cccc(Cl)c2)nc1C#N,32 (inactive),227
Cc1oc(-c2ccccc2F)nc1CN1CCC(C(=O)NCc2cccnc2)CC1,290 (inactive),364
CCN1CCN(CCNC(=O)C2CCN(Cc3nc(-c4ccc(Cl)cc4)oc3C)CC2)CC1,38 (inactive),378
COc1ccc(CCNC(=O)C2CCN(Cc3nc(-c4ccccc4C)oc3C)CC2)cc1OC,1 (inactive),188
COc1ccccc1N1CCN(Cc2cc(Br)c(O)c3ncccc23)CC1,17 (active),35.5
